Source: PubChem
FLuc counter – counter-screen for miR-21 project: firefly luciferase inhibitors or activators | P08659 | purified FLuc, Km substrates, luminescence inhibition | Potency, µM (doses to about 57.5 µM), for inactives: at the top dose activity change, negative = inhibition, hits mostly inhibitors | 6.9% of 360,000 active;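 also: plate controls were vehicle for no effect and reference inhibitor for full effect; nearly all actives have a fitted effect of over 55% in size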
Target sequence (P08659 whole entry, looked up): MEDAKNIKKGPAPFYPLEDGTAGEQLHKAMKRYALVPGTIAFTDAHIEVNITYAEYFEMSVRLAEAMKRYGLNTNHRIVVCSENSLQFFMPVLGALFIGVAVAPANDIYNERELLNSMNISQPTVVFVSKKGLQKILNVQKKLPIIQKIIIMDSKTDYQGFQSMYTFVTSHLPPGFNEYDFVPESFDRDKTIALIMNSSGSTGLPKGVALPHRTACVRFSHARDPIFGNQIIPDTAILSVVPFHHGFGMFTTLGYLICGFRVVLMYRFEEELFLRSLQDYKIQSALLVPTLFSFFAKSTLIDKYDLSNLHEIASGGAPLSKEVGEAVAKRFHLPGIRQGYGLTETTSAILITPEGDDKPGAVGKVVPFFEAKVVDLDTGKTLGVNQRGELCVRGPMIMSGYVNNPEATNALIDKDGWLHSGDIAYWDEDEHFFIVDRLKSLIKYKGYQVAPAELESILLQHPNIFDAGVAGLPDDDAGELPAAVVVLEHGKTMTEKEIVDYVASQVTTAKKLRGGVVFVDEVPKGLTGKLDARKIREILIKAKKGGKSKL
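Purified P. pyralis luciferase, 10 nM final, with Km-level 10 uM D-luciferin and 10 uM ATP in 50 mM Tris acetate pH 7.5, 10 mM Mg acetate, 0.01% Tween-20, 0.05% BSA; 6-point qHTS titration about 60 µM downward; luminescence read.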
SMN2 splice enh – enhancers of SMN2 splice variant expression; AID 1458; 2.8% of 210,000 active; Potency, µM (titrated, usually from 46.1 µM), without a hit: top-dose activity change, positive = activation, actives largely listed as activators; HEK293 SMN2-luciferase splicing reporter, luminescence, 30-36 h; also: % of control where 0% means no effect; nearly all actives have a fitted effect of over 55% in size
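HEK293 cells carry an SMN2 minigene-luciferase reporter in which exon 7 inclusion puts luciferase in frame. Cells were seeded at 2000 cells/well, attached for 10-12 hours, then exposed to compounds for 30-36 hours at 37C before ONE-Glo luminescence.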
Luc counter – Kinase-Glo luciferase inhibition (counter-screen) | 0.28% of 200,000 active | AID 1379 | Kinase-Glo luciferase, ATP luminescence, 8 min | Potency, µM (highest dose often 38.3 µM), inactives show at the top dose activity change, negative = inhibition, most hits filed as inhibitors; also: % is scaled to controls: 0 for no effect and ±100 for the full control effect; nearly all actives have a fitted effect of over 60% in size
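Compounds were added to a substrate mix at pH 7.2 (50 mM imidazole, 10 uM ATP, within the enzyme's linear range), followed by Kinase-Glo detection reagent; luminescence was measured after 8 minutes at ambient temperature.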
NPC1 prom act – activates the NPC1 promoter; 2.4% of 320,000 active; Potency, µM (doses to about 9.22 µM), inactives show at the top dose activation, most hits filed as activators; Huh7 NPC1 promoter luciferase reporter, 24 h; also: % of control where 0% means no effect; nearly all actives have a fitted effect of over 60% in size
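In 1536-well qHTS, Huh7 cells harboring an NPC1 promoter–luciferase construct received compound for 24 h; activation was quantified by luminescence following luciferase reagent addition.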
Rab9 prom act – Rab9 promoter activation. Huh7 Rab9 promoter-luciferase reporter, luminescence, 24 h. Potency, µM (series often up to 9.22 µM), without a hit: at the top dose activation, negative = inhibition, actives largely listed as activators. 2.8% of 320,000 active; also: % of control where 0% means no effect; nearly all actives have a fitted effect of over 60% in size
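Cells were plated at 1500 per well in reduced-serum medium with 10% FBS and left 2 h. Compound in DMSO was then added for 24 h at 37 °C. Reporter signal was read by luminescence after 10 min with luciferase detection reagent.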
* = called active by the depositor; ? = inconclusive; / = not tested or not shown; [ ] = remark or other dose. A selection: hits, their analogues and other compounds. The true share with any hit is near 7.3%. Calls follow the shape of the dose curve; as a rule, active = well fitted curve in the direction sought with a large enough effect; inconclusive = small, poorly fitted or top-dose-only effect, or another doubt; inactive = no such curve, though single readings can be large; an effect the other way counts as inactive or inconclusive. Potency is read from the fitted curve at half-maximal effect.

SMILES | FLuc counter | SMN2 splice enh | Luc counter | NPC1 prom act | Rab9 prom act
CCOC(=O)Cn1c(=O)n(-c2cccc(Cl)c2)c2nc(-c3ccccc3Cl)nc(C(N)=O)c21 | -7.0% | / | / | / | /
Cc1ccc2c(c1)N(C(=O)N1CCC(C(=O)NCc3ccco3)CC1)CC(C)O2 (stereo not given) | -3.2% | / | / | / | /
CCOC(=O)CN1C(=O)S/C(=C\c2ccc3c(c2)OCO3)C1=O | 21.3µM* | / | / | 5.2% | -3.6%
Cc1cc(Cl)ccc1NC(=O)CN1C(=O)C(=O)c2ccccc21 | 8.2% | -9.0% | / | / | /
O=Cc1sc(Nc2ccccc2)nc1Cl | ? | -17.0% | -0.3% | -2.3% | 1.7%
O=C(Oc1ccc(-c2ccccc2)cc1)N1CCCCC1 | 8.49µM* | ? | -1.5% | / | /
Nc1nc(N)c2[nH]cnc2n1 (tested in a mixture with another compound) | / | -18.7%[9.22 µM] | 0.6%[7.66 µM] | / | /
Cc1cc(C)nc(N/N=C/C(Cl)=C/c2ccccc2)n1 | 13.5µM* | -8.0% | 17.0% | ? | ?
O=C1c2ccccc2CN1c1ccccc1 | 16.9µM* | / | / | ? | 2µM*
Cc1cc(=O)n(CC(=O)Nc2ccc([N+](=O)[O-])cc2)c(-n2nc(C)cc2C)n1 | 6.6% | / | / | / | /
CCCc1cc(=O)n2c([nH]c3ccccc32)c1C#N | 6.75µM* | -3.2% | 12.0% | 20.2% | ?
COC(=O)Cn1c(=NC(=O)c2ccc3c(c2)OCCO3)sc2ccccc21 | 8.49µM* | / | / | / | /
COc1ccc(/C=C/C(=O)NNC(=O)c2ccncc2)c(OC)c1 | 13.5µM* | / | / | 0.0% | -1.5%
COc1cc(C(=O)Nc2cc(-c3nc4cc(C)ccc4o3)ccc2C)cc(OC)c1OC | 0.269µM* | ? | -8.3% | ? | ?
CCCN=Cc1sc2ccc(OCC)cc2c1O | 12µM* | 2.6% | -6.4% | ? | 3.16µM*
O=C(Cc1ccccc1)Nc1ccc(SC(F)F)cc1 | 16.9µM* | 11.2µM* | -1.7% | 3.98µM* | 3.16µM*
Cc1cc(NC(=O)c2ccc3c(c2)OCO3)no1 | 10.7µM* | 11.2µM* | -12.5% | 2.51µM* | 1.58µM*
Cc1ccc(Nc2nc(-c3sc(C)nc3C)cs2)cc1 | 12µM* | / | / | -17.7% | 0.0%
COCCN1Cc2cccc(C(=O)Nc3ccc(C)c(F)c3)c2C1=O | ? | 2.7% | / | / | /
CC(/C=C/C(=O)c1ccc(C)cc1)=C\c1ccccc1 | 4.26µM* | -26.4% | 5.5% | ? | ?
CCN(CC)c1ccc(C(=O)NNC(=O)CN2C(=O)NC3(CCCCC3)C2=O)cc1 | 9.53µM* | / | / | -5.7% | 0.8%
C=CCOc1ccc(/C=C(\C#N)C(=O)Nc2ccccn2)cc1 | 2.13µM* | / | / | 0.8% | 4.3%
CSC1=NSC2=NC(=O)/C(=C\c3cccs3)C(=N)N12 | 9.53µM* | 0.501µM* | -11.4% | 3.55µM* | 1.41µM*
CCOC(=O)c1cc(S(=O)(=O)Nc2c(C)cc(C)cc2C)[nH]n1 | -3.3% | / | / | / | /
CCS(=O)(=O)N1Cc2ccccc2CC1C(=O)Nc1ncc(C)s1 (stereo not given) | ? | 12.6µM* | 3.5% | 26.2% | ?
SMILES | FLuc counter | SMN2 splice enh | Luc counter | NPC1 prom act | Rab9 prom act
COc1ccc(S(=O)(=O)NCc2ccc3c(c2)CCN3C(C)=O)cc1OC | -0.5% | / | / | / | /
COc1ccc(OCC(=O)NC2CC(=O)N(c3ccc4c(c3)OCCO4)C2)cc1 (stereo not given) | -3.5% | / | / | / | /
CC(C)CCn1c(/C=C/c2ccccc2)nc2ccccc21 | 4.26µM* | ? | / | / | /
Cc1ccc(C(=O)Nc2nc(-c3ccccn3)cs2)o1 | 19µM* | / | / | -1.5% | -1.2%
COc1cccc(/C=N/NC(=O)CN2CC(c3ccccc3)CC2=O)c1O (stereo not given) | 12µM* | -47.9% | -0.8% | -8.1% | -18.9%
CCN(CC(=O)Nc1c(F)cccc1F)C(=O)/C=C/c1ccc2ccccc2n1 | 1.5% | / | / | 7.4% | -1.8%
CSc1cccc(NC(=O)C2CCN(S(=O)(=O)c3ccc4[nH]c(=O)ccc4c3)CC2)c1 | -1.3% | / | / | / | /
O=C(NNc1ccccc1F)c1ccccc1 | -4.6% | / | / | 2.6% | 6.5%
O=C1c2ccccc2CN2C(=O)c3ccccc3CN12 | -2.4% | / | / | -4.5% | 10.8%
O=C(NCc1ccc(F)cc1)c1noc2c1CCCCC2 | -12.5% | -4.9% | 2.3% | 0.6% | 3.7%
CSc1ccc(C2CC(=O)Oc3c2c(=O)n(C)c2ccccc32)cc1 (stereo not given) | ? | 9.3% | / | / | /
CCOc1ccc2nc(N3CCC(C(=O)NCCCN4CCOCC4)CC3)sc2c1 | 8.49µM* | / | / | ? | 3.55µM*
COc1ccc(C)cc1-n1c(SCC(=O)NCc2ccco2)nc2c([nH]c3ccccc32)c1=O | -6.2% | / | / | / | /
O=C(N/N=C1\CCc2ccccc21)c1ccncc1 | 21.3µM* | 20µM* | -4.6% | ? | ?
O=C(CCNS(=O)(=O)c1ccc2c(c1)CCN2C(=O)C1CC1)Nc1ccc(Cl)cc1 | -13.1% | / | / | / | /
O=C1c2ccccc2CN1CCSC(=S)N1CCOCC1 | 12µM* | 12.6µM* | -3.9% | 3.55µM* | 3.55µM*
Cc1csc(NC(=O)c2cc3c(C)nn(Cc4ccccc4Cl)c3s2)n1 | 10.7µM* | -46.9% | 11.6% | -2.2% | -3.9%
COc1ccc(OC)c2c(N3CCN(C)CC3)cc(C(F)(F)F)nc12 | 3.6% | -5.7% | 10.8% | 5.1% | 3.3%
Cc1noc(NS(=O)(=O)c2ccc(N/C=C\C(=O)c3cccs3)cc2)c1C | 16.9µM* | -2.1% | 2.2% | -5.3% | -6.3%
O=c1cnc2cnc(OCc3ccccc3)nc2n1Cc1ccc(F)cc1 | / | -24.6% | -2.7% | / | /
Cc1ccc2nc(-c3ccc(-c4ccccn4)s3)cn2c1 | 0.19µM* | / | / | 0.447µM* | 0.398µM*
Clc1cc(Cl)c2nc(N3CCOCC3)sc2c1 | 16.9µM* | ? | -1.2% | 26.0% | ?
Cn1c(Cc2ccccc2)nnc1SCC(=O)Nc1ccc(N2CCOCC2)cc1 | ? | / | / | 9.1% | 4.8%
O=C1NC(=S)S/C1=C/c1ccc(OC(=O)c2ccco2)cc1 | 7.57µM* | / | / | 18.7% | ?
NCc1ccc(C(=O)O)cc1 | / | -10.3%[9.22 µM] | -1.7%[7.66 µM] | / | /
Cc1ccc(Oc2ccc(Oc3ccc(C)cc3)nn2)cc1 | -4.1% | 0.9% | 1.3% | 16.6% | 25.9%
CCC(=O)N1CCc2cc(S(=O)(=O)NC(Cc3ccccc3)C(=O)Nc3ccccc3C)ccc21 (stereo not given) | -6.0% | 1.3% | / | / | /
CC(=O)c1ccc(-c2nnc(CCC(=O)N3CCCC(C(=O)CC(C)C)C3)o2)s1 (stereo not given) | 19µM* | / | / | 4.47µM* | 3.55µM*
